# From PubChem BioAssay AID1159580 (chemical genetic matrix, 2015)
# Several values for one entry are separate records, joined by “and”; a condition that tells them apart may be missing. Equal entries are not always repeated. Among all 5,500 compounds or so, about 2,000 (36%) were called active. Not shown: some 18% with an inconclusive outcome. The list shows a part of the results. Unmarked numbers belong to inactive results. Rule as the data show it: active = normalized growth mostly below about 0.91 (no sharp cut-off); inconclusive = no clear call, values can overlap the other calls; inactive = mostly above about 0.92.
# Test: chemical genetic growth profiling, strain panel (AID 1159580);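 also: tested at 20 µM; growth read once vehicle control cultures reached saturation at 30 °C; 1 = growth at the plate median or of vehicle wells; lower values mean less growth of the strain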
# Details: S. cerevisiae deletion strains, growth OD
smiles,measurement,setting,value
CCOP(=S)(OCC)Oc1ccc2c(C)c(Cl)c(=O)oc2c1,normalized growth,"locus YAL013W, strain DEP1, active compounds read low",0.987
same,normalized growth,"locus YAL021C, strain ccr4, active compounds read low",0.997
same,normalized growth,"locus YAL026C, strain drs2, active compounds read low",0.96
same,normalized growth,"locus YAL030W, strain snc1, active compounds read low",0.976
same,normalized growth,"locus YBL061C, strain skt5, active compounds read low",0.96
same,normalized growth,"locus YBR009C, strain hhf1, active compounds read low",0.982
same,normalized growth,"locus YBR021W, strain FUR4, active compounds read low",0.97
same,normalized growth,"locus YBR023C, strain chs3, active compounds read low",0.944
same,normalized growth,"locus YBR171W, strain sec66, active compounds read low",0.939
same,normalized growth,"locus YBR229C, strain ROT2, active compounds read low",0.955
same,normalized growth,"locus YBR231C, strain swc5, active compounds read low",0.979
same,normalized growth,"locus YBR279W, strain paf1, active compounds read low",0.971
same,normalized growth,"locus YCL011C, strain gbp2, active compounds read low",0.906 (active)
same,normalized growth,"locus YCL016C, strain dcc1, active compounds read low",0.984
same,normalized growth,"locus YCL029C, strain bik1, active compounds read low",0.984
same,normalized growth,"locus YCL061C, strain MRC1, active compounds read low",0.96
same,normalized growth,"locus YCL069W, strain vba3, active compounds read low",0.957
same,normalized growth,"locus YCR088W, strain abp1, active compounds read low",0.964
same,normalized growth,"locus YDL005C, strain med2, active compounds read low",0.959
same,normalized growth,"locus YDL035C, strain GPR1, active compounds read low",0.978
same,normalized growth,"locus YDL040C, strain nat1, active compounds read low",0.964
same,normalized growth,"locus YDL074C, strain BRE1, active compounds read low",0.907
same,normalized growth,"locus YDL101C, strain DUN1, active compounds read low",0.975
same,normalized growth,"locus YDL134C, strain PPH21, active compounds read low",0.981
same,normalized growth,"locus YDL185W, strain tfp1, active compounds read low",0.957
same,normalized growth,"locus YDL192W, strain arf1, active compounds read low",0.975
same,normalized growth,"locus YDR001C, strain nth1, active compounds read low",0.977
same,normalized growth,"locus YDR069C, strain doa4, active compounds read low",0.938
same,normalized growth,"locus YDR101C, strain arx1, active compounds read low",0.983
same,normalized growth,"locus YDR137W, strain rgp1, active compounds read low",0.939
same,normalized growth,"locus YDR150W, strain NUM1, active compounds read low",0.982
same,normalized growth,"locus YDR159W, strain sac3, active compounds read low",0.901
same,normalized growth,"locus YDR162C, strain NBP2, active compounds read low",0.92
same,normalized growth,"locus YDR195W, strain ref2",1.03
same,normalized growth,"locus YDR297W, strain sur2, active compounds read low",0.988
same,normalized growth,"locus YDR318W, strain mcm21, active compounds read low",0.976
same,normalized growth,"locus YDR334W, strain swr1, active compounds read low",0.961
same,normalized growth,"locus YDR335W, strain msn5, active compounds read low",0.975
same,normalized growth,"locus YDR388W, active compounds read low",0.98
same,normalized growth,"locus YDR392W, strain spt3, active compounds read low",0.836
same,normalized growth,"locus YDR502C, strain sam2, active compounds read low",0.984
same,normalized growth,"locus YEL003W, strain gim4, active compounds read low",0.953
same,normalized growth,"locus YEL037C, strain rad23, active compounds read low",0.962
same,normalized growth,"locus YEL061C, strain CIN8 (second series), active compounds read low",0.962
same,normalized growth,"locus YEL061C, strain CIN8, active compounds read low",0.979
same,normalized growth,"locus YER015W, strain faa2, active compounds read low",0.966
same,normalized growth,"locus YER016W, strain bim1, active compounds read low",0.97
same,normalized growth,"locus YER110C, active compounds read low",0.977
same,normalized growth,"locus YER111C, strain swi4, active compounds read low",0.975
same,normalized growth,"locus YER155C, strain BEM2 (second series), active compounds read low",0.959
same,normalized growth,"locus YER155C, strain BEM2, active compounds read low",0.998
same,normalized growth,"locus YER167W, strain BCK2, active compounds read low",0.99
same,normalized growth,"locus YFR010W, strain ubp6, active compounds read low",0.942
same,normalized growth,"locus YGL078C, strain dbp3, active compounds read low",0.984
same,normalized growth,"locus YGL086W, strain mad1, active compounds read low",0.989
same,normalized growth,"locus YGL167C, strain pmr1, active compounds read low",0.956
same,normalized growth,"locus YGL173C, strain kem1, active compounds read low",0.956
same,normalized growth,"locus YGL227W, strain vid30, active compounds read low",0.961
same,normalized growth,"locus YGL240W, strain doc1, active compounds read low",0.933
same,normalized growth,"locus YGL248W, strain PDE1, active compounds read low",0.957
same,normalized growth,"locus YGL253W, strain hxk2, active compounds read low",0.903 (active)
same,normalized growth,"locus YGR078C, strain PAC10, active compounds read low",0.973
same,normalized growth,"locus YGR135W, strain pre9, active compounds read low",0.97
same,normalized growth,"locus YGR229C, strain SMI1, active compounds read low",0.947
same,normalized growth,"locus YGR252W, strain gcn5, active compounds read low",0.937
same,normalized growth,"locus YHR013C, strain ard1, active compounds read low",0.968
same,normalized growth,"locus YHR027C, strain rpn1, active compounds read low",1
same,normalized growth,"locus YHR030C, strain SLT2, active compounds read low",0.986 and 1.02
same,normalized growth,"locus YHR079C, strain IRE1 (second series), active compounds read low",0.988
same,normalized growth,"locus YHR079C, strain IRE1, active compounds read low",1
same,normalized growth,"locus YHR094C, strain hxt1, active compounds read low",0.985
same,normalized growth,"locus YHR129C, strain ARP1, active compounds read low",0.983
same,normalized growth,"locus YHR142W, strain chs7, active compounds read low",0.912
same,normalized growth,"locus YHR200W, strain rpn10, active compounds read low",0.984
same,normalized growth,"locus YIL066C, strain RNR3, active compounds read low",0.961
same,normalized growth,"locus YIL073C, strain SPO22, active compounds read low",0.988
same,normalized growth,"locus YIL125W, strain kgd1, active compounds read low",0.981
same,normalized growth,"locus YIR030C, strain dcg1, active compounds read low",0.989
same,normalized growth,"locus YJL092W, strain hpr5, active compounds read low",0.944
same,normalized growth,"locus YJL095W, strain BCK1 (second series), active compounds read low",0.96
same,normalized growth,"locus YJL095W, strain BCK1, active compounds read low",0.958 and 1.02
same,normalized growth,"locus YJL115W, strain asf1, active compounds read low",0.962
same,normalized growth,"locus YJL129C, strain trk1, active compounds read low",0.942
same,normalized growth,"locus YJL134W, strain LCB3, active compounds read low",0.971
same,normalized growth,"locus YJL154C, strain vps35, active compounds read low",0.985
same,normalized growth,"locus YJL164C, strain tpk1, active compounds read low",0.974
same,normalized growth,"locus YJL166W, strain qcr8, active compounds read low",0.935
same,normalized growth,"locus YJL168C, strain set2, active compounds read low",0.986
same,normalized growth,"locus YJL187C, strain SWE1 (second series), active compounds read low",0.981
same,normalized growth,"locus YJL187C, strain SWE1, active compounds read low",0.964
same,normalized growth,"locus YJR043C, strain POL32, active compounds read low",0.996
same,normalized growth,"locus YJR066W, strain TOR1, active compounds read low",0.967
